According to PubChem BioAssay (EPA / NIEHS):
Active and inactive are the calls of the source. How the source made its calls: active means hit-call score of the fitted dose curve at least 0.9, where 1 is the maximum; inactive means score below 0.9.

Assay: ATG_TGFb_CIS: Attagene CIS-FACTORIAL HepG2 Assay for human Transforming Growth Factor (TGF) (AID 2282967)
Conditions: HepG2 Attagene CIS TGFb reporter, mRNA transcription; actives raise or lower the signal
Summary of the method: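 Transient MRTU transfection of HepG2 (FuGene 6). Dose 24 h. TriZol RNA, oligo(dT) RT, PCR, 6-FAM primer extension, HpaI cut, CE. Bidirectional fit, DMSO = baseline.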

Row | SMILES | AC50 | outcome
1 | O=[N+]([O-])c1ccc(Nc2ccc(Nc3ccccc3)c(S(=O)(=O)O)c2)c([N+](=O)[O-])c1 | 148 µM (active) | –
2 | CC(C)(C)c1n[nH]c(=S)n(N)c1=O | – | inactive
3 | CC(C)[C@H]1CC[C@@H](C)CC1=O | – | inactive
4 | COc1ccc(OC)c(OC)c1 | – | inactive
5 | CCCCCC(=O)OCCc1ccccc1 | – | inactive
6 | NC(N)=NC(=O)c1nc(Cl)c(N)nc1N | – | inactive
7 | O=C(O)Cc1cccc2ccccc12 | – | inactive
8 | OC1OC[C@@H](O)[C@H](O)[C@H]1O (stereo partly specified) | – | inactive
9 | CC(=O)OCc1ccc2c(c1)OCO2 | – | inactive
10 | CCCC(=O)OCCC(C)CCC=C(C)C (stereo unspecified) | – | inactive
11 | CCCCCCCCC=O | – | inactive
12 | CCC(O)CO (stereo unspecified) | – | inactive
13 | O=C1NC(=O)c2ccccc21 | – | inactive
14 | CC1(C)[C@H](C(=O)OCc2cccc(Oc3ccccc3)c2)[C@@H]1C=C(Cl)Cl | – | inactive
15 | CC1(C)OC[C@@H]2O[C@@]3(C(=O)O)OC(C)(C)O[C@H]3[C@@H]2O1 | – | inactive
16 | CCCCc1ccc(N)cc1 | – | inactive
17 | S=C(S)NCCNC(=S)S | – | inactive
18 | OCC(CO)(CO)COCC(CO)(CO)CO | – | inactive
19 | O=C(O)c1snc(Cl)c1Cl | – | inactive
20 | Cc1ccc(C(C)C)cc1O | – | inactive
21 | Nc1ccc(S(=O)(=O)O)c(N)c1 | – | inactive
22 | CC(C)(CO)[N+](=O)[O-] | – | inactive
23 | O=C[C@@H](O)[C@H](O)[C@H](O)CO | – | inactive
24 | CCCC/C=C\CCCCCCCCCC=O | – | inactive
25 | CCC(=O)OCc1ccccc1 | – | inactive
26 | CO[Si](CCCn1c(=O)n(CCC[Si](OC)(OC)OC)c(=O)n(CCC[Si](OC)(OC)OC)c1=O)(OC)OC | – | inactive
